From PubChem BioAssay (EPA / NIEHS)
Calls of active or inactive are those of the source. How the source made its calls: active means hit-call score of the fitted dose curve at least 0.9, where 1 is the maximum; inactive means score below 0.9.

Tested on: not listed separately
Experiment: ATG_CRE_CIS: Attagene CIS-FACTORIAL HepG2 Assay for human cAMP Responsive Element (CRE) binding protein 3 (AID 2282926)
Conditions: HepG2 CRE cis-reporter, Attagene multiplexed mRNA; actives raise or lower the signal
Outline: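 Cells carrying cis-regulated reporter constructs respond through their own endogenous factors. After 24 h treatment, RNA is reverse-transcribed, amplified, labelled and sized by capillary electrophoresis; up- and down-regulation are both scored against vehicle.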

Row | SMILES | outcome | AC50
1 | C1=COCCC1 | inactive | –
2 | NC(=O)c1cccnc1 | inactive | –
3 | COC(=O)c1cccc(C(=O)OC)c1 | inactive | –
4 | CC(C)(O)CCc1ccccc1 | inactive | –
5 | NNC(=O)OCc1ccccc1 | inactive | –
6 | CC(CO)c1ccccc1 (stereo not drawn) | inactive | –
7 | CCCCCC1CCC(=O)O1 (stereo not drawn) | inactive | –
8 | c1ccc2scnc2c1 | inactive | –
9 | C=C1CC/C=C(\C)CC[C@@H]2[C@@H]1CC2(C)C | – | 124 µM (active)
10 | CC/C=C\CCOC(C)OCC (stereo not drawn) | inactive | –
11 | C=C(C)C(N)=O | inactive | –
12 | CC1=CC[C@@H]2C[C@H]1C2(C)C | inactive | –
13 | CCCCCCCCOC(=O)c1ccc(O)cc1 | inactive | –
14 | CC(C)(C)c1ccc(S)cc1 | inactive | –
15 | CCOC(=O)C(=O)OCC | inactive | –
16 | C1CCCNCC1 | inactive | –
17 | CCCCCCC(C)O (stereo not drawn) | inactive | –

Row | SMILES | outcome | AC50
18 | CC1(C)CC(N)CC(C)(CN)C1 (stereo not drawn) | inactive | –
19 | CN1CCc2cccc3c2[C@H]1Cc1ccc(O)c(O)c1-3 | inactive | –
20 | CCCCOCCOCCO | inactive | –
21 | CCn1cc(C(=O)O)c(=O)c2ccc(C)nc21 | inactive | –
22 | C=CC(=O)OCC(CO)(COC(=O)C=C)COC(=O)C=C | – | 163 µM (active)
23 | CC/C=C\CCOC(=O)C(C)C | inactive | –
24 | Nc1ccn([C@H]2CC[C@@H](CO)O2)c(=O)n1 | inactive | –
25 | CC(=O)OCC=C(C)CCC=C(C)CCC=C(C)C | inactive | –
26 | NC(N)=S | inactive | –
27 | CC(=O)C1C(=O)C=C(C)OC1=O (stereo not drawn) | inactive | –
28 | CC(C)CCOC(=O)CC(C)C | inactive | –
29 | CC(C)=CC(=O)O | inactive | –
30 | CCCCCc1cccc(=O)o1 | inactive | –
31 | CCO[Si](CCC#N)(OCC)OCC | inactive | –
32 | CC(C)COC(=O)c1ccccc1O | inactive | –
33 | O=C(C=Cc1ccccc1)OCCCc1ccccc1 | inactive | –
34 | O=C1CCC(=O)N1 | inactive | –

Target: CCAAT/enhancer-binding protein beta (Homo sapiens) (UniProt P17676)
Experiment: ATG_C_EBP_CIS: Attagene CIS-FACTORIAL HepG2 Assay for human CCAAT/Enhancer Binding Protein (C/EBP) beta (AID 2282927)
Conditions: HepG2 Attagene cis-factorial transcription factor reporter; actives raise or lower the signal
Outline: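 Chemical-treated HepG2 cells (24 h) bearing cis-regulated reporter constructs were processed for total RNA, then reverse transcription, PCR amplification, fluorescent primer extension and fragment analysis; gain- and loss-of-signal were fitted against DMSO.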

CCAAT/enhancer-binding protein beta (Homo sapiens), sequence (P17676 whole entry, looked up): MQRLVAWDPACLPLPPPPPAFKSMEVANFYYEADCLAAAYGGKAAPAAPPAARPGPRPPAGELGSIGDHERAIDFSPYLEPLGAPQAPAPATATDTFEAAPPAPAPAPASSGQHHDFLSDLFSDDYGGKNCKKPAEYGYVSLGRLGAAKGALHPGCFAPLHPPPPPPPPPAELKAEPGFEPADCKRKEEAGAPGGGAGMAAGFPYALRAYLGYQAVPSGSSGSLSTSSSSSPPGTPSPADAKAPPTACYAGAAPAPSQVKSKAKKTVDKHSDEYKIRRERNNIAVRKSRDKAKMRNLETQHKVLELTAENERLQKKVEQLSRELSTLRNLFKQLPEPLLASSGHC

Row | SMILES | outcome
35 | C1=COCCC1 | inactive
36 | NC(=O)c1cccnc1 | inactive
37 | COC(=O)c1cccc(C(=O)OC)c1 | inactive
38 | CC(C)(O)CCc1ccccc1 | inactive
39 | NNC(=O)OCc1ccccc1 | inactive
40 | CC(CO)c1ccccc1 (stereo not drawn) | inactive
41 | CCCCCC1CCC(=O)O1 (stereo not drawn) | inactive
42 | c1ccc2scnc2c1 | inactive
43 | C=C1CC/C=C(\C)CC[C@@H]2[C@@H]1CC2(C)C | inactive
44 | CC/C=C\CCOC(C)OCC (stereo not drawn) | inactive
45 | C=C(C)C(N)=O | inactive
46 | CC1=CC[C@@H]2C[C@H]1C2(C)C | inactive
47 | CCCCCCCCOC(=O)c1ccc(O)cc1 | inactive
48 | CC(C)(C)c1ccc(S)cc1 | inactive
49 | CCOC(=O)C(=O)OCC | inactive
50 | C1CCCNCC1 | inactive
51 | CCCCCCC(C)O (stereo not drawn) | inactive

Row | SMILES | outcome
52 | CC1(C)CC(N)CC(C)(CN)C1 (stereo not drawn) | inactive
53 | CN1CCc2cccc3c2[C@H]1Cc1ccc(O)c(O)c1-3 | inactive
54 | CCCCOCCOCCO | inactive
55 | CCn1cc(C(=O)O)c(=O)c2ccc(C)nc21 | inactive
56 | C=CC(=O)OCC(CO)(COC(=O)C=C)COC(=O)C=C | inactive
57 | CC/C=C\CCOC(=O)C(C)C | inactive
58 | Nc1ccn([C@H]2CC[C@@H](CO)O2)c(=O)n1 | inactive
59 | CC(=O)OCC=C(C)CCC=C(C)CCC=C(C)C | inactive
60 | NC(N)=S | inactive
61 | CC(=O)C1C(=O)C=C(C)OC1=O (stereo not drawn) | inactive
62 | CC(C)CCOC(=O)CC(C)C | inactive
63 | CC(C)=CC(=O)O | inactive
64 | CCCCCc1cccc(=O)o1 | inactive
65 | CCO[Si](CCC#N)(OCC)OCC | inactive
66 | CC(C)COC(=O)c1ccccc1O | inactive
67 | O=C(C=Cc1ccccc1)OCCCc1ccccc1 | inactive
68 | O=C1CCC(=O)N1 | inactive
